High-throughput results from PubChem.
Compounds with a hit are over-represented: about 6.1% of the library has one in this group of screens.
TGFb SMAD3 inh = inhibitors of TGF-b signaling; HepG2 CAGA-GFP TGF-b/SMAD3 reporter, GFP fluorescence, 18 h; TGF-beta stimulated, 500 pg/mL final; Potency, µM (highest dose often 46.1 µM), without a hit: at the top dose activity, negative = inhibition, actives largely listed as inhibitors; 410,000 compounds, 1.2% hits; AID 588855; further: on the % scale 0 is the no-effect control and ±100 the full control effect; nearly all actives have a fitted effect of over 65% in size
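TGF-beta reporter screen: HEPG2 CAGA-GFP, 1% FBS, 500 pg/mL TGF-beta final, 18 h; per-cell GFP summed per well; curves fitted and categorized by class.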
S2 tox = viability counter-screen for ATXN expression inhibitors | Potency, µM (series often up to 56.7 µM), actives largely listed as cytotoxic | S2 cells (HEK-293 line with an ATXN2-luciferase reporter) viability, CellTiter-Fluor protease fluorescence, 24 h | 400,000 compounds, 0.49% hits; further: nearly all actives have a fitted effect of over 40% in size
HepG2 viability = HepG2 cytotoxicity, counter-screen for TGF-b inhibitors. HepG2 CAGA-GFP viability, ATP luminescence, 18 h. Potency, µM (top dose mostly 46.1 µM), without a hit: top-dose activity change, negative = cytotoxicity, hits mostly cytotoxic. 410,000 compounds, 0.76% hits. AID 588856
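CellTiter-Glo luminescence gave cytotoxicity after 18 hours at 37 degrees C. The cells were HepG2 CAGA-GFP in 1% FBS DMEM, stimulated with 500 pg/mL TGF-beta after compound addition. %Activity was normalised to no-cell wells (complete cell-killing) and DMSO (no toxicity), and curves were fitted and classified.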
Gal4-VP16 FLuc = inhibits Gal4-VP16 luciferase reporter, ROR gamma counter-screen; Drosophila S2 Gal4-VP16 UAS-luciferase, luminescence, 20 h; Potency, µM (titrated, usually from 53.6 µM), for inactives: top-dose activity, negative = inhibition, hits mostly inhibitors; 310,000 compounds, 3.5% hits;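 further: Gal4-VP16 expression switched on by copper sulfate through the metallothionein promoter; on the % scale 0 is the no-effect control and ±100 the full control effect; nearly all actives have a fitted effect of over 50% in size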
ATXN2 expr inh = reduces ATXN2 reporter expression in HEK-293 cells. HEK-293 ATXN2-luciferase reporter, luminescence, 24 h. Potency, µM (highest dose often 57 µM), for the others: at the highest dose activity change, negative = inhibition, usual class: inhibitors. 360,000 compounds, 0.72% hits; further: on the % scale 0 is the no-effect control and ±100 the full control effect; nearly all actives have a fitted effect of over 55% in size
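qHTS (up to 57 uM final) was run with 24 h compound exposure of reporter cells at 37 °C. Each well was multiplexed: SteadyGlo luminescence measured ATXN2-luciferase expression after a fluorogenic Gly-Phe-AFC viability readout (25 uM final).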
RORgamma inh = ROR gamma (mouse) transcription inhibition. P51450. Drosophila S2 Gal4-RORgamma UAS-luciferase reporter, 20 h. Potency, µM (top dose mostly 53.6 µM), for inactives: at the top dose activity change, negative = inhibition, most hits filed as inhibitors. 310,000 compounds, 5.4% hits; further: on the % scale 0 is the no-effect control and ±100 the full control effect; nearly all actives have a fitted effect of over 60% in size
Target sequence (P51450 whole entry, looked up, the tested form may be a part): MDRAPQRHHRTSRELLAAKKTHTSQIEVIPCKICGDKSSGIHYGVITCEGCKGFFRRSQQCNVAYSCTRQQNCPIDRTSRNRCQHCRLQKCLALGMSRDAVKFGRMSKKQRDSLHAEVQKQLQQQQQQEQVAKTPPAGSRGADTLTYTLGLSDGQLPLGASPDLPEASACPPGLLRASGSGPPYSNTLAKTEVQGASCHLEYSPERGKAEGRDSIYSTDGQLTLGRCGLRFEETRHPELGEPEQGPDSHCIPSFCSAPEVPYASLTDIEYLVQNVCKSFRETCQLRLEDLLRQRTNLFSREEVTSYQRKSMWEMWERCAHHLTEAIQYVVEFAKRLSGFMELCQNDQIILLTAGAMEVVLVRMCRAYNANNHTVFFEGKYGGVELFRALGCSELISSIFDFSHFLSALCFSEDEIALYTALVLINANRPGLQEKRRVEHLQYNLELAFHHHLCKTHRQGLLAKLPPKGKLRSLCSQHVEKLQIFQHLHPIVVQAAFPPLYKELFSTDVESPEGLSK
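Using a luciferase readout, inhibitors were identified by reduced reporter activity in Drosophila cells coexpressing a copper-inducible Gal4–ROR gamma fusion and UAS-driven Photinus luciferase, incubated 20 hr after 700 uM copper sulfate.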
Active calls of the source: *; i = inactive; ? = inconclusive; · = no result shown; ! = a repeat was not active; [ ] = dose if it differs, or a comment. The call rests on the fitted dose curve; in most records, active means well fitted curve in the direction sought with a large enough effect; inconclusive means small, poorly fitted or top-dose-only effect, or another doubt; inactive means no such curve, though single readings can be large; an effect the other way counts as inactive or inconclusive. Potency means the concentration at half of the fitted maximal effect.

SMILES | TGFb SMAD3 inh | S2 tox | HepG2 viability | Gal4-VP16 FLuc | ATXN2 expr inh | RORgamma inh
C[C@@H]1CN([C@@H](C)CO)C(=O)c2cc(NC(=O)CCC(F)(F)F)ccc2O[C@H]1CN(C)Cc1ccc(Cl)c(Cl)c1 | 13µM* | ? | -85% | · | ? | ·
C(=C\c1c[nH]c2ccccc12)/c1ccc2ccccc2n1 | 12% | · | -45% | · | · | ·
COc1ccc(C(=O)c2cc([N+](=O)[O-])ccc2N2CCOCC2)cc1 | ? | ? | -23% | 3% | -6% | -15%
O=C(NC(=S)N1CCN(c2ccc([N+](=O)[O-])cc2)CC1)c1ccccc1F | -27% | i | -28% | 1µM* | -13% | 0.56µM*
O=C(N/N=C/c1cc([N+](=O)[O-])ccc1O)Nc1ccccc1 | -7% | i | -25% | 22µM* | -42% | 4.5µM*
COc1ccc(OC(=O)c2nc(SCc3ccccc3F)ncc2Cl)cc1 | -7% | · | -8% | · | · | ·
COc1ccc(S(=O)(=O)c2c(SC)nn(Cc3ccccc3C)c2NC(C)=O)cc1 | -1% | ? | -8% | · | -26% | ·
CC(C)Oc1ccc(CNC(=O)CC(c2ccccc2)c2cc(Cl)ccc2O)cc1 (centres undefined) | ? | ? | 16µM* | -8% | ? | ?
Cc1c(-c2ccc(Br)cc2)nc2ccccn12 | -1% | i | -30% | ? | 73% | 10µM*
CCOc1ccc(-n2c(=O)c3sc4ccccc4c3n(Cc3cccc(C)c3)c2=O)cc1 | -20% | i | -19% | · | -2% | ·
CCC(C)NC(=O)C(=O)Nc1c2c(nn1-c1ccccc1)CS(=O)(=O)C2 (centres undefined) | 16% | i | 7% | · | 3% | ·
Cc1[nH]n(-c2ccc([N+](=O)[O-])cc2)c(=O)c1C=NCCN1CCN(C(=O)c2cccc(F)c2)CC1 | 11% | i | 7.9µM* | 4% | 6% | -18%
CCOc1ccc(NC(=O)CC2C(=O)N(c3ccc(C)cc3)C(=O)N2CCC2=CCCCC2)cc1 (centres undefined) | -7% | i | -25% | · | 6% | ·
Cc1ccc(Cn2cccc2C2=NC(C)(C)CO2)cc1 | -2% | i | 3% | · | 8% | ·
COc1cccc(-c2ccnc(-n3ncc(C(=O)NCC4(N5CCCCC5)CCCC4)c3C)n2)c1 | · | i | · | · | · | ·
COc1ccc(OCCCn2c(CCNC(=O)C3CCCCC3)nc3ccccc32)cc1 | 10µM* | · | -17% | · | · | ·
Cc1ccc(-n2c(C)cc(C(=O)COC(=O)c3ccc[nH]c3=O)c2C)cc1 | 3% | i | -1% | · | -7% | 11µM*
Cc1ccc(-c2noc(C3CCCN(C(=O)c4ccc(F)cc4F)C3)n2)cc1 (centres undefined) | -3% | i | -17% | ? | -8% | ?
COc1cccc(NC(=O)CSCc2cc(=O)c3ccc(C)c(C)c3[nH]2)c1 | -2% | i | -14% | · | 16% | ·
COc1ccc(-c2nc3c(C#N)c[nH]n3c2NC2CCCC2)cc1 | -19% | ? | -23% | · | 1% | ·
O=C(N/N=C/C=C/c1ccc([N+](=O)[O-])cc1)C1COc2ccccc2O1 (centres undefined) | 16% | i | -1% | 11µM* | -18% | 10µM*
CN(C)c1ccc(/C=N/NC(=O)c2ccc3c(c2)OCO3)cc1 | 6% | ? | 2% | 3% | 16% | ?
COc1cc(F)cc(-c2ccc3c(c2)c(-c2cccs2)c(-c2cc(OC)cc(OC)c2)n3C)c1 | 0% | i | 5% | · | 6% | ·
COc1cc(/C=N/Nc2nc3c(c(=O)n(C)c(=O)n3C)n2Cc2ccccc2)ccc1OC(=O)c1ccco1 | -2% | ? | -48% | 18µM* | ? | -23%
Cc1ccccc1C(=O)NC1(C(F)(F)F)C(=O)Nc2c1c(=O)[nH]c(=O)n2CCc1ccccc1 (centres undefined) | -18% | i | -2% | · | 7% | ·
SMILES | TGFb SMAD3 inh | S2 tox | HepG2 viability | Gal4-VP16 FLuc | ATXN2 expr inh | RORgamma inh
O=C(Nc1ccc(F)cc1)C1CC(=O)n2c(nc3ccccc32)N1 (centres undefined) | 0% | i | 5% | -6% | -1% | 17%
Cc1ccc(CCNC(=O)c2cc3c(=O)oc4ccccc4c3s2)cc1 | 2% | i | 1% | · | 9% | ·
Nc1ccc(C(=O)N2CC3CC(CN(Cc4ccccc4)C3)C2)cc1 | · | i | · | · | 0% | ·
Cc1ccc(C(=O)NC(=S)Nc2cccc3c(C)cc(C)nc23)cc1 | -13% | i | -19% | 4.5µM* | 27% | 1µM*
O=[N+]([O-])c1ccccc1/C=N/NC1=NS(=O)(=O)c2ccccc21 | -5% | i | -14% | -9% | 26% | 2%
O=[N+]([O-])c1ccc(/C=N/Nc2nc(N3CCCCC3)nc(N3CCCCC3)n2)cc1 | -3% | i | -1% | -9% | · | -13%
CCCCC(CC)CN=C(N)NC(N)=NCCCCCCN=C(N)NC(N)=NCC(CC)CCCC (centres undefined) | ? | 13µM* | 11µM* | 0% | 10µM* | ?
Cc1cccc(NC(=S)NC(=O)/C=C/c2ccco2)n1 | 1% | i | 28% | ? | 32% | 10µM*
CN1CCN(C(=O)/C=C/c2ccc([N+](=O)[O-])o2)CC1 | 11µM* | · | -119% | ? | · | ?
Cc1ccc(NC(=O)C2CCN(S(=O)(=O)c3ccc4c(c3)NC(=O)C(C)S4)CC2)cc1Cl (centres undefined) | 2.2µM* | ? | -11% | 7.1µM* | · | ?
C/C(=N\NC(=O)c1c(Cl)c(C)nn1C)c1ccc(NC(=O)c2ccncc2)cc1 | -3% | ? | -7% | -5% | 0% | -38%
COc1cccc(/C=N/Nc2ncnc3c2[nH]c2ccc(C)cc23)c1OC | ? | i | 4% | ? | · | 6.3µM*
CCN(CC)c1ccc(/C=N/Nc2nc3ccccc3[nH]2)cc1 | 3% | 5.6µM* | -2% | 4µM* | · | 3.2µM*
COCCN(C)C(=O)c1cnn(-c2nccc(-c3cc(C)sc3C)n2)c1C | · | i | · | · | · | ·
COc1cccc(/C=N/Nc2ncnc(N)c2[N+](=O)[O-])c1OC | 4% | i | -13% | ? | 8.9µM* | ?
CCSc1nnc(NC(=O)CSc2nnc(CNC(=O)c3ccc(OC)c(OC)c3)o2)s1 | 5% | i | -8% | ? | 0% | 18µM*
CN(C)c1ccc(/C=C2\c3ccccc3-c3ccc(N(C)C)cc32)cc1 | 6% | · | 4% | · | · | ·
Cc1ccc(O)c(C=Nc2cc(C)ccc2O)c1 | -1% | i | -6% | 20µM* | 61% | ?
CN(CC(=O)NC(c1ccccc1)c1ccccc1)Cc1nc2ccccc2c(=O)[nH]1 | 22% | i | -10% | 13µM* | 4% | ?
O=C(Cc1ccc([N+](=O)[O-])cc1)N/N=C/c1ccc([N+](=O)[O-])o1 | 16µM* | i | -115% | ? | · | -22%
O=C(Nc1ccc(/C=C/c2ccc(NC(=O)c3cc(S(=O)(=O)O)c4cccnc4c3O)cc2S(=O)(=O)O)c(S(=O)(=O)O)c1)c1cc(S(=O)(=O)O)c2cccnc2c1O | · | i | · | · | · | ·
CC(C)C(=O)NC(=S)/C=C1/N(C)c2ccccc2C1(C)C | ? | ? | -27% | 4µM* | -12% | 3.5µM*
CC1(C)CC(=O)C2=C(C1)c1c(ccc3ccccc13)NC2c1ccc(Br)o1 (centres undefined) | -20% | ? | 20µM* | 6% | -24% | 20%
